Measurements published in ChEMBL document CHEMBL3988442, “University of Dundee, Small-Polar-MMV Screening Library” (2021).

What follows are compounds tested against AMP-activated protein kinase, AMPK (Homo sapiens) (UniProt P54646+O43741+P54619+Q9UGJ0+Q9Y478+Q13131+Q9UGI9) (assay: AMP-dependent Kinase enzyme assay. An in vitro enzyme assay that detects ADP turnover that is directly proportional to AMPK activity. This uses naive AMPK that is activated during the assay with MK-8722). Conditions: 30 µM.
Assay type: functional
Parameters: scale not given: direction of the effect not stated beside the values
With `Cc1cc(C(=O)N2CCNC(=O)C2)c(C)n1Cc1ccccn1` the Percent Effect was -10.9%.
`CCc1nn(C)c(Cl)c1CN(CCOC)Cc1cnn(C)c1` showed a Percent Effect of 5.81%.
With `COc1ccc(S(=O)(=O)N2CCOC(C)(C(N)=O)C2)cc1` (stereo not given) the Percent Effect was 15.5%.
In the case of `c1cc(NCc2ccsc2)cc(-c2nnc[nH]2)c1`, the Percent Effect is reported as 14.3%.
`CS(=O)(=O)C1(CNCc2cccc(-n3cccn3)c2)CCOCC1` was tested, and the Percent Effect was 3.19%.
With `O=S(=O)(NCC1(c2cccs2)CCOCC1)c1ccc2c(c1)OCCO2` the Percent Effect was -2.31%.
With `COc1nccc(N2CC[C@H](N3CCOCC3)[C@H](CCCO)C2)c1C#N` the Percent Effect was -3.46%.
`CC(C)(O)CCc1cccc(C(=O)NCc2nccs2)c1` was tested, and the Percent Effect was 0.5%.
For `COCCC1(C(=O)O)CCCN(C(=O)c2cnc3c(c2)CCCC3)C1` (stereo not given), the Percent Effect was 2.02%.
In the case of `CN(Cc1ccc(-n2cccn2)cc1)C[C@@H]1CCCN2CCCC[C@H]12`, the Percent Effect is reported as 5.54%.
With `Cc1ccc(C)c(CC(=O)NC2CCS(=O)(=O)CC2)c1` the Percent Effect was -4.86%.
In the case of `COc1ccc(F)cc1-c1ccccc1CC1CNCCNC1=O` (stereo not given), the Percent Effect is reported as 4.74%.
In the case of `O=C1CCCN1C1CCCN(CCn2cc(Cl)cn2)C1` (stereo not given), the Percent Effect is reported as 7.29%.
Compound `Cc1cc(N(C)C)nc(N2CCn3c(C)nnc3C2)n1` has a Percent Effect of -2.14%.
`O=C(CC1CCc2ccccc21)NC1(C(=O)O)CCOCC1` (stereo not given) was tested, and the Percent Effect was -0.354%.
`Cc1cccc(C(=O)Nc2c(C(N)=O)n[nH]c2C)c1C` showed a Percent Effect of -0.641%.
For `COc1ccc(CN2CC[C@@]3(O)CCCC[C@H]3C2)cc1C(=O)O`, the Percent Effect was -10%.
In the case of `O=C1NCCN(CC2CCCCC2)C1CC(=O)N1CCc2n[nH]cc2C1` (stereo not given), the Percent Effect is reported as -8.97%.
`Cc1nn(C2CCCC2)c2nc(C(C)(C)CN3CCN(C)CC3)[nH]c12` showed a Percent Effect of 14.1%.
In the case of `O=C(NCc1ccc(N2CCSCC2)cc1)NCc1cc[nH]n1`, the Percent Effect is reported as -0.457%.
With `CCn1cc(S(=O)(=O)NCc2ccnc(-n3ccnc3)c2)cn1` the Percent Effect was -0.563%.
`Cc1csc(N2CCN(Cc3ccccn3)CC2)n1` gave a Percent Effect of -1.61%.
With `CCCNc1ncc(CN2CCOC(Cc3cccc(F)c3)C2)cn1` (stereo not given) the Percent Effect was 6.84%.
In the case of `COCCNC(=O)c1cnc(C)nc1C`, the Percent Effect is reported as 3.33%.
In the case of `COc1cccc2c1OCC(C(=O)NCc1ncc3c(n1)CCC3)C2` (stereo not given), the Percent Effect is reported as 6.59%.
In the case of `COCCC(=O)NCCc1nc2cc(-c3ccc(OC)cc3)ncn2n1`, the Percent Effect is reported as 20%.
`CCc1ccc(CC)c(NCc2cnc(N3CCOCC3)nc2)c1` gave a Percent Effect of -6.68%.
`CC(NCC(=O)Nc1ccc(N2CCCCCC2)cc1)c1cccs1` (stereo not given) was tested, and the Percent Effect was 16.8%.
Work on `CCC1(CC)CC(=O)N(CC(O)c2cc(F)ccc2F)C1=O` (stereo not given) yielded a Percent Effect of 11.8%.
`CN(C(=O)c1ccc2c(c1)nc(N1CC[C@H](O)C1)n2C)C1CCSCC1` gave a Percent Effect of 9.79%.
`Cc1cc(CNCC2CNc3ccnn3C2)no1` (stereo not given) was tested, and the Percent Effect was -2.57%.
With `Cc1ccccc1SCC(=O)NC1CCC(O)CC1` (stereo not given) the Percent Effect was 0.736%.
Work on `CCOC(=O)c1n[nH]cc1CN1CCOC(Cc2ccc(F)cc2)C1` (stereo not given) yielded a Percent Effect of 1.89%.
`CCNC(=O)NCc1ccc(-n2ccc(C(F)(F)F)n2)cc1` was tested, and the Percent Effect was -2.79%.
`N#Cc1cccc(N2CCC(CO)(CCc3ccccc3)CC2)n1` was tested, and the Percent Effect was 3.06%.
`COc1ccc(OC)c(-c2cc(C(=O)NCC3(CO)CC3)n(C)n2)c1` showed a Percent Effect of -3.88%.
`CC(=O)NCC1CCCN(C(=O)Cc2c(C)noc2C)C1` (stereo not given) was tested, and the Percent Effect was -3.15%.
Compound `Cc1ccc(F)c(CNc2ccn(CCC(N)=O)n2)c1` has a Percent Effect of -4.33%.
With `Cc1nnc(CN(C)CC(=O)N2CCCC(C)CC2)n1C` (stereo not given) the Percent Effect was 0.221%.
Compound `CC(NC(=O)C1CCCCC1)c1cc(O)nc(-c2cccnc2)n1` (stereo not given) has a Percent Effect of 5.58%.
